BAZ2B inh: qHTS Assay for Inhibitors of BAZ2B | AlphaScreen BAZ2B-H3K14Ac peptide displacement | Bromodomain adjacent to zinc finger domain protein 2B (Homo sapiens), Q9UIF8 | hit rate 4.4% among 360,000 | Potency, µM (top dose mostly 114 µM), for inactives: at the top dose activity change, negative = inhibition, hits mostly inhibitors; note: potency is the fitted concentration of half-maximal effect; % is set by controls: 0 for no effect and ±100 for the full control effect; nearly all actives have a fitted effect of over 60% in size
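BAZ2B (50 nM) with biotin-H3(5-23)K14Ac peptide (50 nM) in PBS pH 7.4, 0.01% Tween-20, preformed 30 min, then compound 30 min at room temperature; top concentration 110uM. AlphaScreen streptavidin donor/nickel chelate acceptor beads (10 ug/mL final), 20 min dark, signal read.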
JMJD2A Tudor inh: qHTS Assay for Inhibitors of JMJD2A-Tudor Domain. Lysine-specific demethylase 4A (Homo sapiens), O75164. AlphaScreen JMJD2A-Tudor / H3K4me3 peptide binding. Potency, µM (highest dose often 114 µM), without a hit: at the top dose activity change, negative = inhibition, actives largely listed as inhibitors. hit rate 4.4% among 390,000. AID 504339, 2011; note: potency is the fitted concentration of half-maximal effect; % is set by controls: 0 for no effect and ±100 for the full control effect; nearly all actives have a fitted effect of over 50% in size
Target sequence (O75164 whole entry, looked up, the tested form may be a part): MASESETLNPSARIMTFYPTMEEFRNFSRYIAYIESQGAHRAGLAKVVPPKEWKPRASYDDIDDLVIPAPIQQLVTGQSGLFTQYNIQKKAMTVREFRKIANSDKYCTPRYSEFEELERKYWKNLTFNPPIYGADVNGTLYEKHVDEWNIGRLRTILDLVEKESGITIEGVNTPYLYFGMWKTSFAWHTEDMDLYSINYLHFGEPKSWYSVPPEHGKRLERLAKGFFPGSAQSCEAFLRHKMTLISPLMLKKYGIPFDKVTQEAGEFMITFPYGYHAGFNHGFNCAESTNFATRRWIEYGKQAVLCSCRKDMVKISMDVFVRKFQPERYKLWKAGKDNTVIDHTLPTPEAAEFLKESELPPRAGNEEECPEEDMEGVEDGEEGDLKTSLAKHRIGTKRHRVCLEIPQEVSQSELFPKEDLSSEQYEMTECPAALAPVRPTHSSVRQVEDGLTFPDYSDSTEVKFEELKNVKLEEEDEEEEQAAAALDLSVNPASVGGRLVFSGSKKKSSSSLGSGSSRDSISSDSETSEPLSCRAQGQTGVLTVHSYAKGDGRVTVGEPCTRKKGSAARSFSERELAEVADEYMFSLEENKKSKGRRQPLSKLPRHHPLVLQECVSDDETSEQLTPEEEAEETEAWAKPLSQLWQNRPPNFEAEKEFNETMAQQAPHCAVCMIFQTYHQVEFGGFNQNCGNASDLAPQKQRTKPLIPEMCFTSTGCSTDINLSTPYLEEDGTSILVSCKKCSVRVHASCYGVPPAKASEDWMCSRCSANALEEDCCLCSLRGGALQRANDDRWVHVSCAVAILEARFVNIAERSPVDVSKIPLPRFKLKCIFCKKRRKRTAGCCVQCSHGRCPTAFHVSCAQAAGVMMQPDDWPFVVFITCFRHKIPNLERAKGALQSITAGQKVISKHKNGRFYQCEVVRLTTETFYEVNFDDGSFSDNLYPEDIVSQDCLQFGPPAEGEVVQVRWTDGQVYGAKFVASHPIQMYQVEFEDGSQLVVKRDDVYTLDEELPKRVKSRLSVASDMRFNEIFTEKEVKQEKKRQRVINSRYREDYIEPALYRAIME
Six1-Eya2 blk: qHTS Assay for Inhibitors of the Six1/Eya2 Interaction | AlphaScreen GST-Six1/His-Eya2 binding, biochemical; stronger effect = lower value | activity change, % (test concentration not listed) | hit rate 0.56% among 360,000 | Homeobox protein SIX1 (Homo sapiens) + Protein phosphatase EYA2 (Homo sapiens), …; in the data active = activity change below about -65%; inconclusive = mostly about -30% to -63%; note: % is set by controls: 0 for no effect and ±100 for the full control effect
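AlphaScreen with GST-Six1 and His-Eya2 (5X mix: 250 nM and 500 nM), glutathione donor and nickel acceptor beads; buffer 50 mM Tris pH 8.0, 300 mM NaCl, 1 mM TCEP; 1 h at 37 C in the dark.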
G9a inh: qHTS Assay for Inhibitors of Histone Lysine Methyltransferase G9a. Histone-lysine N-methyltransferase EHMT2 (Homo sapiens), Q96KQ7. G9a H3K9 monomethylation, AlphaScreen, 2 h. Potency, µM (top dose mostly 102 µM), for inactives: at the highest dose activity, negative = inhibition, hits mostly inhibitors. hit rate 8.8% among 350,000. AID 504332, 2011; note: potency is the fitted concentration of half-maximal effect; % is set by controls: 0 for no effect and ±100 for the full control effect; nearly all actives have a fitted effect of over 75% in size
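Step 1: enzyme (final 20 nM) with compound, 15 min RT. Step 2: substrate peptide 500 nM and SAM 20 uM, 2 h RT. Step 3: anti-H3K9me1 antibody and AlphaScreen beads, 10 min, then plate read.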
HP1b binding inh: HTS for Inhibitors of HP1-beta Chromodomain Interactions with Methylated Histone Tails; AlphaScreen HP1-beta / biotin-H3K9me3 peptide binding; Potency, µM (highest dose often 114 µM), without a hit: at the top dose activity change, negative = inhibition, hits mostly inhibitors; hit rate 0.56% among 390,000; note: potency is the fitted concentration of half-maximal effect; nearly all actives have a fitted effect of over 70% in size
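Compound inhibition of the preformed complex between 50 nM HP1-beta and 50 nM biotinylated H3K9me3 peptide was read by AlphaScreen. Buffer was PBS pH 7.4 with 0.01% Tween-20. Incubations ran 30 min at room temperature, with 10 ug/mL donor/acceptor beads.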
CtBP-E1A blk: qHTS Assay for Inhibitors of the CtBP/E1A Interaction; AlphaScreen GST-E1A/His-CtBP binding, 1536-well; stronger effect = lower value; AID 651724, 2012; CtBP / adenovirus E1A interaction (AlphaScreen); hit rate 0.49% among 340,000; activity change, % (test concentration not listed); in the data active = activity change below about -65%; inconclusive = mostly about -30% to -63%; note: % is set by controls: 0 for no effect and ±100 for the full control effect
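Protein mix (5X: 125 nM each GST-E1A, His-CtBP) was incubated with pinned compound 2 h at 37 deg C in dark, in 50 mM Tris pH 8.0 buffer with 300 mM NaCl. Glutathione donor and nickel acceptor beads followed; AlphaScreen signal read after 1 h.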
Active calls of the source: *; ? = inconclusive; nt = no result given; [ ] = dose if it differs, or a comment. Most compounds without a hit are left out; they make up all but 10% or so of the library. Unless noted, calls come from the whole dose curve; as a rule, active = well fitted inhibition curve with a large enough effect; inconclusive = small, poorly fitted or top-dose-only effect; inactive = no such curve, though single readings can be large or run the other way.

SMILES	BAZ2B inh	JMJD2A Tudor inh	Six1-Eya2 blk	G9a inh	HP1b binding inh	CtBP-E1A blk
Cc1nc(N)sc1-c1csc(Nc2ccccn2)n1	-38%	79µM*	?	?	-46%	?
CC(C)[C@@H]1Cc2[nH]n(C)c(=O)c2[C@H](c2ccc(Cl)cc2)O1	nt	nt	2	nt	nt	4
O=C(COC(=O)CCCc1nc2ccccc2s1)NC(=O)NCc1ccco1	56µM*	?	-5	?	4%	0
COc1ccc(C2Nc3ccccc3C(=O)N2C2CCCC2)cc1COc1ccc(NC(C)=O)cc1 (stereo unspecified)	nt	50µM*	nt	nt	nt	nt
O=C(CC(NC(=O)C(F)(F)F)c1ccccc1)Nc1nnc(CCc2ccccc2)s1 (stereo unspecified)	9%	-17%	11	10µM*	-12%	4
O=[N+]([O-])c1ccccc1/C=C/C=N/n1c(-c2ccco2)n[nH]c1=S	?	22µM*	-4	-131%	-15%	-5
COc1cccc(CN(CC(=O)NC2CCCC2)C(=O)c2csnn2)c1	6%	10%	0	1%[59 µM]	25%	-2
Cc1ccc(-c2onc3ccc(Cl)cc23)cc1	0%	-4%	19	21%[59 µM]	44%	-17
Cc1ccc(S(=O)(=O)N(CC(=O)Nc2cccnc2)c2cc(Cl)ccc2C)cc1	?	-30%	nt	-46%[59 µM]	14%	nt
Cc1ccc(-c2cc(C(=O)Nc3c(C)n(C)n(-c4ccccc4)c3=O)[nH]n2)c(O)c1C	-18%	-9%	-4	-39%	39%	-1
COc1ccc(N2CCn3c2nc2c3c(=O)n(CCCc3ccccc3)c(=O)n2C)cc1	8%	nt	nt	-34%	nt	nt
COc1ccc(S(=O)(=O)N2CCC(NC(=O)c3cccnc3)CC2)cc1	18%	-27%	5	-19%	-12%	0
COc1ccc(OC)c(-c2csc(NC(=O)COC(=O)c3ccc(NC(=O)CC#N)cc3)n2)c1	40µM*	45µM*	-16	11%[12.7 µM]	-12%	-17
CC(=O)C1=CCC(c2ccccc2)N(Cc2ccccc2)C1 (stereo unspecified)	nt	nt	6	nt	nt	5
CCn1c(C(=O)N2CCC(C(=O)N3CCN(c4cc(C)ccc4C)CC3)CC2)cc2sccc21	22µM*	22µM*	nt	?	?	nt
Cc1cc(N/N=C/c2ccc(O)cc2O)nc(-c2ccccc2O)n1	0%	-12%	?	34%[59 µM]	19%	?
CCN(CC)S(=O)(=O)c1ccc(Cl)c(C(=O)Nc2ccc(Cl)cc2[N+](=O)[O-])c1	?	?	?	8.9µM*	?	-13
CC1CC(C)CN(CCC(=O)Nc2cccc(Cl)c2)C1 (stereo unspecified)	-13%	0%	-1	-35%[2.33 µM]	29%	10
Cc1cc(C)c2nc(SCC(=O)N3CC(=O)Nc4ccccc43)c(C#N)cc2c1	-3%	-2%[57.1 µM]	-17	10µM*	46%	-15
CC1=C(C(=O)Nc2ccccc2)C(c2ccncc2)C(C#N)=C(SCC(=O)NC2CC2)N1 (stereo unspecified)	0%	-9%	0	28µM*	65%	0
CCN1CCN(Cc2ccc(OCc3ccccc3)c(OC)c2)CC1	-1%	-27%	2	?	22%	2
Cc1c(-n2c(=S)[nH]c3ccccc3c2=O)c(=O)n(-c2ccccc2)n1C	-5%	20µM*	-2	?	19%	-14
CC(C(=O)Nc1ccc2c(c1)OCO2)N1CCN(C)CC1 (stereo unspecified)	45µM*	0.79µM*	4	14µM*	22µM*	4
Cc1ccccc1CNC(=O)c1ccc2c(c1)c(C)c(C)n2C	40µM*	?	nt	?	-20%	nt
COc1ccc(OC)c(S(=O)(=O)NC2CCCCNC2=O)c1 (stereo unspecified)	-12%	-15%	-4	0%	13%	6
SMILES	BAZ2B inh	JMJD2A Tudor inh	Six1-Eya2 blk	G9a inh	HP1b binding inh	CtBP-E1A blk
Cc1cc(NS(=O)(=O)c2ccc(NC(=O)/C=C/c3ccc(C)o3)cc2)nc(C)n1	-28%	22µM*	-29	8.9µM*	-26%	nt
Cc1ccc(C)c(OC(C)C(=O)Nc2ccc(S(=O)(=O)Nc3nccs3)cc2)c1 (stereo unspecified)	-28%	-33%	?	11µM*	?	-10
COc1cc2nc(CN3CCC(Cc4ccccc4)CC3)[nH]c(=O)c2cc1OC	0%	-17%	6	13%	12%	3
O=[N+]([O-])c1ccccc1/C=C/C=N/n1c(-c2cc(-c3ccccc3)n[nH]2)n[nH]c1=S	-32%	50µM*	?	nt	1%	-1
Cc1ccc(CNC(=O)[C@]2(C(F)(F)F)C[C@H](CCc3ccccc3)CCCO2)o1	nt	-30%	nt	nt	18%	nt
COc1cc2c(cc1OC)C(CC#N)=NC(C)(C)C2	-8%	-20%	-1	?	-5%	-11
COc1ccc(C(=O)N/C(=C\c2ccco2)C(=O)NC2CCS(=O)(=O)C2)cc1 (stereo unspecified)	-19%	-13%	7	-51%[59 µM]	-1%	2
Cc1[nH]c2c(C)cccc2c1CCNS(=O)(=O)c1cccc([N+](=O)[O-])c1	50µM*	?	-10	?	?	-15
CC(=O)Nc1ccc(N2CCN(Cc3ccccc3)CC2)cc1	-19%	-19%	0	-8%	17%	nt
CCOC(=O)C1(C)CCCN(C(=O)c2cccnc2SC)C1 (stereo unspecified)	nt	nt	8	nt	nt	2
N#Cc1ccc(Nc2ccccc2)c(N)c1	-12%	-15%	-11	nt	16%	0
O=C(Cc1cnn(-c2ccccc2)c1)c1ccc(O)c(O)c1O	?	?	2	13µM*	?	2
CCOc1ccc(Nc2c3ccccc3nc3ccccc23)cc1	35µM*	-28%[11.4 µM]	-29	32µM*	?	?
COc1ccc(N2CC(NC(=O)C3CC3)CC2=O)cc1OC (stereo unspecified)	1%	-1%	nt	-1%[59 µM]	37%	nt
CCC(C(=O)Nc1cc(-c2cn3cccnc3n2)ccc1C)c1ccccc1 (stereo unspecified)	3%	22µM*	nt	8%[59 µM]	29%[57 µM]	nt
COc1cc(C=C(c2nc3ccccc3s2)c2nc3ccccc3s2)cc(OC)c1O	22µM*	56µM*	2	6.3µM*	?	17
COc1ccc(N2CCN(C(CNC(=O)c3cccs3)c3ccco3)CC2)cc1 (stereo unspecified)	?	?	-11	45µM*	?	-5
CCn1c(C(=O)N2CCc3ccccc3C2)cc2oc3ccccc3c21	50µM*	?	?	?	-23%	-26
O=C(NCc1n[nH]c(=S)n1-c1ccc(F)cc1)c1ccc(S(=O)(=O)N2CCOCC2)cc1	-1%	13µM*	1	14µM*	13%	nt
C[C@@H](O)C1NC(=O)[C@H](CCCCN)NC(=O)c2cc([N+](=O)[O-])cc(I)c2NCCC[C@@H](C(N)=O)NC1=O (stereo partly specified)	-32%	-25%	15	50µM*	27%	25

Compound activity (PubChem)
